Data published in PubChem BioAssay (NCI).
Compounds without any hit were thinned out: in the full panel of roughly 83,000, 20% have a hit.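 Growth was measured after 48 h exposure to one concentration of compound in 96-well plates. Values under 10 count as active.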 Calls of active or inactive are those of the source.

System: HL-60(TB) leukemia
Experiment: NCI-60 one-dose screen, 48 h (100 = growth as untreated, 0 = no growth, -100 = all killed)
Details: 10 µM unless noted

SMILES | growth
CCOc1nc(-c2ccccc2)cc2c(O)c(C(=O)NC(C)C)[nH]c(=O)c12 | 168% (inactive)
CC(=O)OC1Oc2cc(C)c(C)cc2-c2oc(=O)c(-c3ccccc3)cc21 (stereo not given) | -39.1% (active)
Fc1cccc(Oc2ccc(Nc3ncnc4ccc(OCCCN5CCOCC5)cc34)cc2Cl)c1 | 83.6% (inactive)
O=C1Nc2ccccc2C1=NC1CCCCC1 | 110% (inactive)
Cc1nn2c(/C=C3/C(=O)Nc4ccc(Cl)cc43)c(-c3ccccc3)nc2s1 | 81.5% (inactive)
Cc1ccc(-c2cc(-c3ccc(C)cc3)nc(N3CCN(CCNc4ccnc5cc(Cl)ccc45)CC3)n2)cc1 | 0.0538% (active)
CC1CC(C)/C(=N/NC(N)=O)C(C(O)CC2CCC(=O)NC2=O)C1 (stereo not given) | 40.1% (inactive)
Cc1cc(C(=O)NOCCO)c(Nc2ccc(I)cc2F)n(C)c1=O | 20.8% (inactive)
COc1ccc(/C=C2\CN(Cc3cn(CCCNc4ccnc5cc(Cl)ccc45)nn3)C/C(=C\c3ccc(OC)cc3)C2=O)cc1 | 53.1% (inactive)
Cc1ccc(C(=O)Nc2ccc(CN3CCN(C)CC3)c(C(F)(F)F)c2)cc1C#Cc1cnc2cccnn12 | -71.9% (active)
CCOCC[P+](c1ccccc1)(c1ccccc1)c1ccccc1 | 11.7% (inactive)
NCCNc1ccc([N+](=O)[O-])cc1 | 91.9% (inactive)
CCOC(=O)/C(C#N)=C1/C(=O)Nc2ccccc21 | 149% (inactive)
NC(=NCCCOc1ccc(Cl)cc1)Nc1ccc(C(F)(F)F)cc1 | 94.4% (inactive)
O=C1Nc2ccc(Br)cc2C12CC(c1ccccc1)=NN2 (stereo not given) | -4.96% (active)
C=CCS(C)(=O)=O | 104% (inactive)
C[n+]1ccc(C#N)c2ccccc21 | 70.3% (inactive)
CCN1C(=O)N(CC)C2Nn3c(s/c(=C4\C(=O)N(CCC(C)C)c5ccccc54)c3=O)=NC21 (stereo not given) | 83.1% (inactive)
COc1cc(C2C=C(c3ccc(Cl)cc3)N=C3SC(C)=CN32)cc(OC)c1OC (stereo not given) | 93.6% (inactive)
Cl/C(=N\Nc1ccccc1)c1ccccc1 | 101% (inactive)
NC(=S)N/N=C/c1ccc(OC(=O)COc2ccccc2)cn1 | 35.3% (inactive)
COc1ccc2[nH]c(C(=O)N3CCN(C(=O)OCc4ccc5c(Br)cc(Br)c(O)c5n4)CC3)cc2c1 | -42.1% (active)

SMILES | growth
C#CCOc1ccc2nc(CCl)c(Cl)c(Nc3cccc(C(F)(F)F)c3)c2c1 | 56.1% (inactive)
CN(C)CCCNC(=O)C(c1ccccc1)c1ccccc1 | 106% (inactive)
O=C1OCC2=C1C(c1ccc(Cl)c(Cl)c1)c1cc3c(cc1N2CCO)CCC3 (stereo not given) | -13.1% (active)
O=C(CCCN1CCC(O)(c2ccc(Br)cc2)CC1)c1ccc(F)cc1 | 72.5% (inactive)
CCc1ccc(OC(=O)CCl)cc1 | 102% (inactive)
COc1cc(-c2csc(NC(=O)Nc3cc(Cl)cc(Cl)c3)n2)cc(OC)c1OC | 34.9% (inactive)
Oc1ccc(-c2nc3ccc4[nH]ncc4c3c3c2CCCC3)c2cccnc12 | -8.83% (active)
CN(C)c1ccc2[nH]c3c(C(N)=O)cc(=O)c(=O)c=3oc2c1 | -2.19% (active)
CCOC(=O)c1c(-c2ccc(Cl)cc2)c(C#N)c(=O)n(-c2ccccc2CC)c1N | 144% (inactive)
Cc1ccc(C(C)C)c(OCC(=O)O)c1 | 117% (inactive)
O=C1/C(=C/c2ccc(F)cc2)Sc2c(Br)cccc21 | 103% (inactive)
CCCCCCCCCCN(CCCCCCCCCC)CC(=O)c1ccc2cc(Br)c3ccccc3c2c1 | -62.2% (active)
CCOC(=O)C(NC(=O)C(Cl)Cl)C(O)c1ccccc1 (stereo not given) | 113% (inactive)
O=C(Cn1nnc([N+](=O)[O-])n1)c1ccccc1 | 38% (inactive)
O=c1ccn(C2CC=C(CO)O2)c(=O)[nH]1 (stereo not given) | 91.9% (inactive)
Cc1cc(NCCCNc2ccnc3cc(Cl)ccc23)nc(Nc2ccc(C(=O)N3CCCCC3)cc2)n1 | -63.2% (active)
O=C(NC(Cc1ccccc1)C(=O)CCl)OCc1ccccc1 (stereo not given) | 39.8% (inactive)
Nc1c(C(=O)Nc2ccccc2)sc2nc3c(cc12)C(=O)CCC3 | 19.4% (inactive)
O=c1[nH]c2ccc(Br)cc2c2c1C(c1ccc(Cl)cc1)c1c(ncn3nc(-c4ccco4)nc13)O2 (stereo not given) | 72.7% (inactive)
CCNc1cc(S(=O)(=O)O)ccc1C | 93.8% (inactive)
CSc1ccc(-c2n[nH]nc2-c2cc3ccccc3s2)cc1 | 38% (inactive)
O=C(c1ccccc1)C(CCc1ccccn1)CCc1ccccn1 | 107% (inactive)

SMILES | growth
COc1ccc(-c2nc(SCC(C)C)nc(Nc3ccc(C(=O)O)cc3)c2C#N)cc1 | 99.7% (inactive)
O=C1Nc2c(C(=O)O)cccc2/C1=N/c1n[nH]c(=S)s1 | 79.7% (inactive)
CC(=O)c1c(O)c(C)c(O)c2c1OC1=CC(=O)C(C(C)=O)C(=O)C12C (stereo not given) | 45.4% (inactive)
COc1cc(Nc2nc(NCCN)nc3cc[nH]c(=O)c23)cc(OC)c1 | 71.8% (inactive)
NS(=O)(=O)c1ccc(N=Nc2c(O)n(Cc3ccccc3)c3ccc(Cl)cc23)cc1 | 95% (inactive)
COc1cc2cc3c(nc2cc1OC)CCN3Cc1ccc(NC(=O)Nc2ccc(F)cc2F)cc1 | 80.5% (inactive)
Brc1ccc(Oc2ccc(Nc3ncnc4onc(-c5ccccc5)c34)cc2)cc1 | 101% (inactive)
Cc1ccc2nc(-c3c(CCCO)noc3N)[nH]c(=O)c2c1 | 89.8% (inactive)
COc1cc(C)ccc1Oc1nc(Nc2ccc(N3CCOCC3)cc2)ncc1N=Cc1cc(C(F)(F)F)cc(C(F)(F)F)c1 | 67.4% (inactive)
Cc1ccc(NC(=O)c2sc3nc4c(cc3c2N)C(=O)CCC4)cc1Cl | 106% (inactive)
CN(C)S(=O)(=O)c1cccc(C(=O)Nc2nc(-c3ccc(F)c(F)c3)cs2)c1 | 61.1% (inactive)
COc1ccc(C(O)c2cc3c(N)c(C(=O)Nc4cccc(Cl)c4)sc3nc2C)cc1 (stereo not given) | 0.332% (active)
COc1ccc(C2CC(c3ccc4c(c3)OCO4)=Nc3c(N)ncnc3N2)cc1 (stereo not given) | 99.3% (inactive)
O=[P@@]1(c2ccccc2)O[C@H](COCc2ccccc2)[C@@H](OCc2ccccc2)[C@H](OCc2ccccc2)[C@H]1O | 98.5% (inactive)
CC(=O)OC[C@H]1O[C@H](OC(C)=O)[C@H](NC(=O)/C=C/CCl)[C@@H](OC(C)=O)[C@@H]1OC(C)=O | 96.4% (inactive)
O=C1Nc2ccc(F)cc2/C1=C\c1nc(-c2ccccc2F)n2ccccc12 | 120% (inactive)
Nc1nc(N)c2c(n1)NC(c1cccc(Nc3ccnc4cc(C(F)(F)F)ccc34)c1)CC(c1ccc(F)cc1)=N2 (stereo not given) | 17.8% (inactive)
CC1CC(O)CC(C)(C)C1.CC1CC(O)CC(C)(C)C1.CC1CC(O)CC(C)(C)C1.CC1CC(O)CC(C)(C)C1.[Ti] (stereo not given) | 104% (inactive)
COc1ccc2c(c1)c(-c1nc(-c3c[nH]c4ncccc34)cs1)cn2CCCN1CCOCC1 | 17.4% (inactive)
Nc1c(C(=O)Nc2cccc(Br)c2)sc2nc3c(cc12)C(=O)CCC3 | 49.7% (inactive)
NC(N)=N/N=C(\N=Nc1ccccc1)c1ccc(Cl)cc1 | -8.35% (active)
Cc1ccc(C[P+](c2ccccc2)(c2ccccc2)c2ccccc2)cc1 | -63.4% (active)

SMILES | growth
COCc1c(-c2ccc(NC(=O)Nc3cc(C(F)(F)F)ccc3F)c(F)c2)c2c(N)ncnn2c1CN1CCOCC1 | -22% (active)
CCOC(=O)c1c(Cl)c2c(n1Cc1ccc(OC)cc1)-c1oncc1CCC2 | 78.9% (inactive)
CC(=O)Oc1c(C)c(OC(C)=O)c2c(c1C(C)=O)OC1CC(=O)C(C(C)=O)=C(O)C21C (stereo not given) | 79.4% (inactive)
CCCCCCn1c(=N)n(CC(O)COc2cccc(C)c2)c2ccccc21 (stereo not given) | -48% (active)
O=NN(CCCl)C(=O)NCc1ccc(-c2ccc(CNC(=O)N(CCCl)N=O)cc2)cc1 | 88.6% (inactive)
COc1cc(NC(=O)NCc2ccco2)ccc1-c1ccc(NC(=O)NCc2ccco2)cc1OC | 57.4% (inactive)
NC(=N\N=C/c1ccc(Cl)cc1Cl)/C(N)=N\N=C/c1ccc(Cl)cc1Cl | 79.7% (inactive)
CCCc1nc(C(C)(C)O)c(C(=O)O)n1Cc1ccc(-c2ccccc2-c2nn[nH]n2)cc1 | 107% (inactive)
Fc1c[c-]c(-c2ccccn2)c(F)c1.[CH3-].[Pt+2].c1ccc(P(C[PH+](c2ccccc2)c2ccccc2)c2ccccc2)cc1 | -24.2% (active)
Cc1ccc(C(=O)NCCNc2nccc(-c3c(-c4cccc(F)c4)nc4sccn34)n2)cc1 | 95.5% (inactive)
COc1cc2c(c(OC)c1OC)-c1cc(I)c(O)cc1[C@@H](NC(C)=O)CC2 | 12.7% (inactive)
O=C(CCl)Nc1ccc2c(c1)C(=O)c1ccc(NC(=O)CCl)cc1C2=O | -59.7% (active)
CC1(C)[C@@H](O)CC[C@]2(C)[C@H]3CC[C@@H]4[C@H]5[C@H](C(=O)/C=C/c6ccc(C(F)(F)F)cc6)CC[C@]5(CO)CC[C@@]4(C)[C@]3(C)CC[C@@H]12 | 28.1% (inactive)
COc1ccc(-c2nc3sc(-c4ccccc4)c(-c4ccccc4)n3c2/C=C/c2ccc(F)cc2)cc1 | 105% (inactive)
Cc1ccc(C23CCC(=O)N2CCc2cncn23)cc1 (stereo not given) | 95.7% (inactive)
O=C1NC(=O)C(=Cc2cn(Cc3ccccn3)c3ccccc23)C(=O)N1 | 101% (inactive)
CN(C)C/C=C/C(=O)Nc1cc2c(Nc3ccc(F)c(Cl)c3F)ncnc2cc1OCCOC(F)F | 13.2% (inactive)
O=C(CSc1nnc(-c2cc(-c3ccccc3)nc3ccccc23)n1-c1ccccc1)Nc1ccc(C(=O)/C=C/c2ccc(Cl)cc2)cc1 | 89% (inactive)
N#C/C(=C\c1ccc(Br)cc1)n1nnc2cc(Cl)c(Cl)cc21 | -0.568% (active)
